Screens from PubChem BioAssay.
Beta apoptosis: blocks beta cell apoptosis; INS-1E cytokine-induced death, ATP luminescence, 48 h; percent of positive-control rescue, neutral wells zero; protection from apoptosis, % (concentration not given with the values); hit rate 0.8% among 300,000;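 active = Every replicate reaches about 75%, or at least half do and their mean reaches it too, limit read from the data; inconclusive = At least half of replicates reach the limit but their mean does not; inactive = Under half of replicates reach the limit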;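 also: 0% = cytokine-treated negative control wells and 100% = positive control rescue; higher means more ATP so stronger rescue from cytokine killing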
Calb FLC: affects C. albicans growth with fluconazole; C. albicans CaCi-2 (fluconazole-resistant clinical isolate) + fluconazole, Alamar Blue growth, 48 h; growth inhibition, % (no concentration beside the values); hit rate 0.57% among 300,000; AID 1979;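 active = growth inhibition above about 58% in most replicates, limit read from the data, passing the limit was not always enough; inconclusive = exactly half the replicates above a set limit; inactive = most replicates below a set limit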;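 also: all wells also contain fluconazole at 8 µg/ml as a sub-toxic cotreatment; 0% = median of DMSO wells and 100% = median of geldanamycin control wells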
Jurkat NFkB inh: lowers PMA/ionomycin-induced NF-kB signal in Jurkat cells; AID 435003; inhibition, % at 4 µM; PMA/ionomycin-induced NF-kB luciferase reporter, luminescence; hit rate 0.53% among 330,000; in the data active = inhibition above about 50%
697 NFkB inh: inhibitors of the PMA/ionomycin-induced NF-kB reporter in 697 B cells. 697 B-cell NF-kB luciferase reporter, 16 h. AID 435022. inhibition, % at 4 µM. hit rate 0.33% among 330,000; in the data active = inhibition above about 35%
Shn3 3UTR inh: reduces Shn3 3'UTR luciferase signal in osteoblasts; Clone20 osteoblast Shn3 3'UTR firefly luciferase, 24 h; AID 588674; inhibition, % at 12.5 µM; hit rate 0.52% among 360,000;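 active = mean inhibition of at least 75% with every replicate also reaching 75%; inconclusive = mean inhibition at least 75% but some replicate below; inactive = mean inhibition below 75%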;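 also: 0% = median of neutral control wells and 100% = pilot-screen positive control compound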
Numbers without * were called inactive; ? = inconclusive; · = not tested or not shown. Compounds with a hit are over-represented: about 2% of the library has one in this group of screens.

SMILES	Beta apoptosis	Calb FLC	Jurkat NFkB inh	697 NFkB inh	Shn3 3UTR inh
NNC(=O)COc1ccc(F)cc1	-10.9	-2.1	9.6	1.6	-25.1
O=[N+]([O-])c1ccc(N2CCN(CCOc3nonc3-c3ccccc3)CC2)c(Cl)c1	119.4*	-8.7	-8.9	4.8	-16.7
Cc1ccc(NC(=O)COc2coc(CN3CCN(c4ccccc4)CC3)cc2=O)cc1	·	4.9	19.2	2.2	16.0
Cc1ccc(S(=O)(=O)NC(=O)C2(C)CCN2C(=O)c2ccccc2CCc2ccccc2)nc1 (configuration not stated)	·	·	·	·	0.7
CS/C(=N\S(=O)(=O)c1cccs1)Nc1ccc(Br)cc1F	6.8	101.2*	11.4	10.1	8.6
Cc1ccc2nc(-c3ccc(NC(=O)C(C)N4C(=O)c5ccccc5C4=O)cc3)sc2c1 (configuration not stated)	-6.2	-13.7	-87.7	-105.2	-87.4
O=C(NNC1=C(C(=O)C(F)(F)F)CCC1)c1cccc(O)c1	-5.7	-24.1	9.0	-7.4	-44.7
CCCCC(CC)CN=C(N)NC(N)=NCCCCCCN=C(N)NC(N)=NCC(CC)CCCC (configuration not stated)	113.6*	·	39.5	5.8	96.8*
CS/C(=N\S(=O)(=O)c1cccs1)Nc1ccc(Cl)cc1	-27.7	85.5*	0.1	-15.5	-27.2
Cc1ccccc1C(=O)Nc1cccc(C(=O)N/N=C/c2cc(Cl)cc([N+](=O)[O-])c2O)c1	101.1*	4.2	8.4	-2.0	14.4
CC1OC2CC(=O)OC2C2=C1C(=O)c1c(O)cccc1C2=O (configuration not stated)	·	·	·	·	93.8*
Cc1cccc(C(=O)NNC2=C(C(=O)C(F)(F)F)CCC2)c1O	48.5	104.9*	6.4	5.2	25.9
Nc1cc(Cl)nc(N/N=C/c2ccccc2[N+](=O)[O-])n1	4.7	9.5	-54.0	-59.6	-65.1
CC(C)N(C(=O)COC(=O)CCC(=O)c1cccs1)c1ccccc1	-2.0	·	4.3	3.5	-4.8
O=C(Cc1ccc(Cl)cc1)Nc1nc2ccccc2[nH]1	3.0	4.7	-14.2	-21.7	-29.8
N#C/C(=C/c1ccc(N2CCOCC2)o1)c1ccc(Cl)cc1	14.5	0.8	·	·	91.2*
O=C(NNC(=S)NC(=O)C12CC3CC(CC(C3)C1)C2)c1ccncc1	22.3	102.9*	-4.4	-48.3	54.5
CNc1ccccc1C(C)(C)c1cc(-c2cccc(Br)c2)no1	·	22.1	31.1	-33.8	86.5*
CCn1c2ccccc2c2cc(NC(=O)C(C)C)ccc21	5.3	96.0*	8.4	14.2	11.6
CCC[n+]1c2ccccc2cc2ccccc21	32.3	93.9*	-3.3	-14.9	-10.7
O=C1NN(c2ccc(Br)cc2)C(=O)/C1=C\c1ccc(O)cc1O	-3.0	98.0*	-8.9	-5.6	-12.5
Cc1c(/C=N/Nc2nc3ccccc3[nH]2)c2ccccc2n1C	117.0*	6.2	-15.2	-70.6	84.1
CCN(CC)C(=O)C1CCN(S(=O)(=O)c2ccc3oc4ccccc4c3c2)CC1	15.8	-5.8	13.5	-22.3	85.8*
c1ccc(N2CCN(c3nc4cc5c(cc4s3)OCO5)CC2)cc1	1.4	-30.9	-51.9	-204.3	-48.3
CN(C)c1ccc(CC(=O)N2CCCC(c3cc(C(=O)Nc4ccc5c(c4)OCO5)no3)C2)cc1 (configuration not stated)	·	·	·	·	-21.2
SMILES	Beta apoptosis	Calb FLC	Jurkat NFkB inh	697 NFkB inh	Shn3 3UTR inh
COC(=O)c1sc(NC(=O)CN2CCN(c3cccc(Cl)c3)CC2)c(C(=O)OC)c1C	·	·	·	·	-32.1
Cc1c(Cl)cccc1NC(=S)NC(=O)c1ccccc1	·	·	·	·	-8.8
CC1CCN(c2c(NCc3ccc(C(=O)N(C)C4CCCCC4)cc3)c(=O)c2=O)CC1	·	4.3	6.4	13.6	14.1
CC1(C)CC[C@]2(C(=O)O)CC[C@]3(C)C(=CC[C@@H]4[C@@]5(C)CC[C@H](O[C@@H]6O[C@H](C(=O)O)[C@@H](O)[C@H](O[C@@H]7OC[C@H](O)[C@H](O)[C@H]7O)[C@H]6O)C(C)(C)[C@@H]5CC[C@]43C)[C@@H]2C1	108.6*	·	-11.7	2.9	71.0
CCC(C)NS(=O)(=O)c1ccc(S(=O)(=O)N2CCCC3(CCCCC3)C2)cc1 (configuration not stated)	42.6	-8.4	32.5	-11.4	85.8*
COc1ccc(O)c(/C=N/NC(=O)c2cccc(N3CCCC3=O)c2)c1	93.6*	-6.6	14.0	-14.2	69.4
CCCNC(=O)C1CC(c2ccc(C(F)(F)F)cc2)=NO1 (configuration not stated)	-3.9	-4.2	-11.6	3.8	-25.3
COc1cc(NC(=S)N2CCN(S(=O)(=O)c3ccccc3)CC2)cc(OC)c1	1.3	122.1*	-6.8	-7.8	16.2
O=C(NC(NC(=S)Nc1ccc(Cl)cc1Cl)C(Cl)(Cl)Cl)c1cccc([N+](=O)[O-])c1 (configuration not stated)	96.8*	-8.8	-56.5	-52.3	16.9
CC1CCN(Cc2c(C(=O)N/N=C/c3cc(Cl)ccc3O)nnn2-c2nonc2N)CC1	88.4*	?	22.8	-36.0	90.1*
Cc1ccccc1CN1CCc2cc([N+](=O)[O-])ccc21	-2.6	1.4	16.0	3.3	35.0
N#CCc1ccc(NC(=O)/C=C/c2ccc([N+](=O)[O-])o2)cc1	·	97.0*	·	·	64.4
O=[N+]([O-])/C=C/c1cn(Cc2ccc(Cl)cc2)c2ccccc12	0.2	10.0	5.1	-2.1	89.4*
CCOc1cc(C=O)cc(N=Nc2cccc([N+](=O)[O-])c2)c1O	3.0	104.1*	7.4	1.7	0.2
COc1ccc2nc(C)cc(Nc3ccccc3OC)c2c1	·	·	·	·	-1.2
Cc1ccc(Cc2c(C)c(C#N)c3[nH]c4ccccc4n3c2=O)cc1	76.8*	26.3	3.1	-28.2	10.4
CC(CC(=O)Nc1ncc([N+](=O)[O-])s1)c1ccccc1 (configuration not stated)	40.7	92.2*	-5.1	-4.5	-2.3
O=C(NC1CCCC1)c1cc2nc(-c3ccccc3)cc(-c3ccccc3)n2n1	22.0	3.6	1.6	27.8	1.9
O=C(N/N=C/c1cc(Br)ccc1O)c1cccc(N2CCCC2=O)c1	56.3	93.8*	13.7	-37.6	82.8
CC1(C(=O)N/N=C/c2ccc([N+](=O)[O-])o2)CC1(Br)Br (configuration not stated)	1.9	91.5*	8.1	2.7	-13.3
O=C(c1ccc(Cl)s1)N1CCc2ccccc21	14.4	-20.2	-115.5	-67.1	-130.8
CCOc1cccc(-c2c(C(=O)N/N=C(\C)c3ccccn3)nnn2-c2nonc2N)c1	·	82.0*	·	·	93.9*
CCN(Cc1ccccc1)c1ccc(N=Nc2nn(C)c(C)c2[N+](=O)[O-])cc1	-0.5	-13.3	-13.5	-65.7	4.8
